The results in this text go back to PubChem BioAssay (NCI).

Among the test systems are EKVX NSCLC; SN12C renal; UO-31 renal; TK-10 renal; ACHN renal; CAKI-1 renal; A498 renal; CCRF-CEM leukemia; MOLT-4 leukemia; SR leukemia; RPMI-8226 leukemia; OVCAR-8 ovarian; OVCAR-5 ovarian; OVCAR-4 ovarian; SK-OV-3 ovarian; IGROV1 ovarian; HS 578T breast; NCI/ADR-RES ovarian; T-47D breast; OVCAR-3 ovarian.
Holding throughout (assay): NCI-60 one-dose screen, 48 h (100 = growth as untreated, 0 = no growth, -100 = all killed)
Holding throughout (settings): 10 µM unless noted

About 83,000 compounds went through this panel and 20% of them were active in at least one assay; those are over-represented in the sample as a whole.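 96-well plates, one dose, 48 hours. Percent growth reported; active if below 10.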 Unmarked numbers belong to inactive results. Activity calls are given as the source filed them.

Regarding `N[C@@H](Cc1cn(-c2c3ccccc3nc3ccccc23)nn1)C(=O)O`, the growth in the experiment on EKVX NSCLC is 101%; in the experiment with SN12C renal, 98.2%; in the experiment on UO-31 renal it was 89.6%; with TK-10 renal, 140%; in the experiment with ACHN renal, 93.5%; with CAKI-1 renal, 93.8%. Further, the growth in the experiment on A498 renal was 102%; in the experiment on CCRF-CEM leukemia, 97.3%; with MOLT-4 leukemia, 99.1%; with SR leukemia it was 86%; in the experiment with RPMI-8226 leukemia, 99.9%; with OVCAR-8 ovarian it was 103%. In addition, the growth in the experiment with OVCAR-5 ovarian is 99.2%; in the experiment on OVCAR-4 ovarian, 101%; in the experiment with SK-OV-3 ovarian, 87.7%; with IGROV1 ovarian, 97.5%; with HS 578T breast, 99.8%; with NCI/ADR-RES ovarian, 105%. In addition, in the experiment on T-47D breast, the growth is 96.2%.
With `CC(=O)Oc1ccccc1C(=O)Nc1cc(C(C)C)ccc1C`, the growth in the experiment on EKVX NSCLC is 10.5%; in the experiment with SN12C renal, 8.31% (active); in the experiment with UO-31 renal, -0.422% (active); in the experiment on TK-10 renal, 21%; in the experiment with ACHN renal, 10.1%; in the experiment on CAKI-1 renal, 6.69% (active). Further, the growth with A498 renal is -29.4% (active); in the experiment with CCRF-CEM leukemia, 14.6%; in the experiment with MOLT-4 leukemia it was 4.63% (active); in the experiment with SR leukemia, -28.1% (active); with RPMI-8226 leukemia, 1.78% (active); with OVCAR-8 ovarian, 13.8%. The growth in the experiment with OVCAR-5 ovarian is 43.6%; in the experiment with OVCAR-4 ovarian, 16.9%; with IGROV1 ovarian, 25.5%; in the experiment with OVCAR-3 ovarian it was 6.75% (active); in the experiment with HS 578T breast, 19.7%; in the experiment with T-47D breast it was 9.13% (active).
Take `O=C(CSc1nc2sc3c(c2c(=O)n1-c1ccc(Cl)cc1)CCCC3)NNC(=O)Nc1cccc(C(F)(F)F)c1`: the growth is 31.5% with EKVX NSCLC; 14.6% in the experiment with SN12C renal; 13.2% in the experiment on UO-31 renal; 48.3% with TK-10 renal; 6.86% (active) with ACHN renal; 13.7% in the experiment with CAKI-1 renal. Also, the growth was -5.48% (active) in the experiment on A498 renal; 17.1% in the experiment with CCRF-CEM leukemia; 8.64% (active) in the experiment on MOLT-4 leukemia; 5.49% (active) with SR leukemia; -7.39% (active) in the experiment on RPMI-8226 leukemia; 22.1% in the experiment with OVCAR-8 ovarian. Also, the growth with OVCAR-5 ovarian is 52.6%; in the experiment with OVCAR-4 ovarian, 22.5%; with SK-OV-3 ovarian, 62.1%; in the experiment with IGROV1 ovarian it was 24.4%; in the experiment on HS 578T breast it was 56.9%; with T-47D breast, 13.2%.
`CC(C)(C)OC(=O)N1C(=O)c2c(c3c4ccccc4[nH]c3c3ccc4ccccc4c23)C1=O`: the growth was 67.7% in the experiment with EKVX NSCLC; 52.6% in the experiment on SN12C renal; 40.4% with UO-31 renal; 36.8% in the experiment on TK-10 renal; 34.5% with ACHN renal; 26% in the experiment with CAKI-1 renal. Moreover, the growth was -2.67% (active) with A498 renal; 44.4% in the experiment on CCRF-CEM leukemia; 38.2% in the experiment on MOLT-4 leukemia; 23% in the experiment with SR leukemia; 45.4% with RPMI-8226 leukemia; 60.7% in the experiment with OVCAR-8 ovarian. The growth was 63.8% in the experiment with OVCAR-5 ovarian; 77.4% in the experiment with OVCAR-4 ovarian; 45.7% with SK-OV-3 ovarian; 52.7% in the experiment on IGROV1 ovarian; 49.7% in the experiment with HS 578T breast; 75.5% with NCI/ADR-RES ovarian. In addition, the growth in the experiment on T-47D breast is 32.6%.
In the case of `CC1=C(C)C(=O)C(Nc2ccccc2)=C(Cl)C1=O`, the growth with EKVX NSCLC is 55.2%; in the experiment on SN12C renal, 91.1%; in the experiment on UO-31 renal it was 98.8%; in the experiment on TK-10 renal, 128%; in the experiment on ACHN renal, 100%; with CAKI-1 renal it was 96.1%. The growth was 91.2% with A498 renal; 5.28% (active) in the experiment with CCRF-CEM leukemia; 12.7% with MOLT-4 leukemia; 62.9% in the experiment with SR leukemia; 53.6% in the experiment with RPMI-8226 leukemia; 94.9% in the experiment with OVCAR-8 ovarian. The growth is 104% in the experiment on OVCAR-5 ovarian; -97.9% (active) in the experiment with OVCAR-4 ovarian; 9.69% (active) in the experiment on IGROV1 ovarian; 102% in the experiment on OVCAR-3 ovarian; 101% with HS 578T breast; -38.9% (active) with T-47D breast.
Consider `Fc1ccc(-c2nc(C(Cl)Cl)nc3cc(-c4ccccc4)nn23)cc1`, for which the growth in the experiment on EKVX NSCLC was 0.294% (active); in the experiment with SN12C renal it was 42.5%; in the experiment on UO-31 renal, 40.9%; with TK-10 renal, 30.3%; in the experiment on ACHN renal it was -52.3% (active); with CAKI-1 renal, -21.4% (active). In addition, the growth with A498 renal was -42.7% (active); with CCRF-CEM leukemia, 29.9%; with MOLT-4 leukemia, 6.63% (active); in the experiment on SR leukemia, 0.553% (active); in the experiment on RPMI-8226 leukemia it was 8.68% (active); in the experiment on OVCAR-8 ovarian, -0.748% (active). Also, the growth is -12.3% (active) with OVCAR-5 ovarian; -18.6% (active) in the experiment on OVCAR-4 ovarian; 20.4% in the experiment with IGROV1 ovarian; -28.1% (active) in the experiment on OVCAR-3 ovarian; -7.41% (active) in the experiment with HS 578T breast; 17.8% in the experiment on NCI/ADR-RES ovarian. In the experiment on T-47D breast, the growth is 44.3%.
Regarding `NC(=O)c1c(NC(=O)c2ccc(C3CCCCC3)cc2)sc2c1CCC(=O)C2`, the growth is 14.2% in the experiment with EKVX NSCLC; 23.7% with SN12C renal; 11.6% with UO-31 renal; 16.7% in the experiment on TK-10 renal; 4.68% (active) in the experiment on ACHN renal; -2.11% (active) with CAKI-1 renal. Further, the growth in the experiment on A498 renal is 67.6%; with CCRF-CEM leukemia, 9.82% (active); with MOLT-4 leukemia, 11.3%; in the experiment with SR leukemia, 5.25% (active); in the experiment with RPMI-8226 leukemia, -15% (active); in the experiment on OVCAR-8 ovarian, 14.8%. Besides, the growth is 23.4% in the experiment on OVCAR-5 ovarian; -0.0254% (active) in the experiment with OVCAR-4 ovarian; 24.7% in the experiment on IGROV1 ovarian; 22.4% in the experiment on OVCAR-3 ovarian; 35.4% in the experiment with HS 578T breast; -5.15% (active) in the experiment on T-47D breast.
As for `CCOC(=O)c1sc(NCC(=O)Nc2cccc([N+](=O)[O-])c2)c(C(=O)OCC)c1C`, the growth with EKVX NSCLC was -22.3% (active); in the experiment on SN12C renal, -11.5% (active); in the experiment with UO-31 renal, -64.6% (active); with TK-10 renal, -12.2% (active); in the experiment with ACHN renal it was -62.4% (active); in the experiment on CAKI-1 renal, -17.5% (active). Further, the growth in the experiment with A498 renal is -38% (active); with CCRF-CEM leukemia, 7.16% (active); in the experiment on MOLT-4 leukemia it was 6.63% (active); in the experiment on SR leukemia, 19.3%; in the experiment with RPMI-8226 leukemia it was -31.6% (active); in the experiment on OVCAR-8 ovarian, 1.78% (active). The growth is -13.7% (active) in the experiment on OVCAR-5 ovarian; -26% (active) in the experiment with OVCAR-4 ovarian; -41% (active) with IGROV1 ovarian; -4.13% (active) in the experiment on OVCAR-3 ovarian; -10.4% (active) in the experiment with HS 578T breast; -10.9% (active) in the experiment on T-47D breast.
